Results as given in PubChem BioAssay (EPA / NIEHS).
The source made the active and inactive calls. Rule for the calls: active = hit-call score of the fitted dose curve at least 0.9, where 1 is the maximum; inactive = score below 0.9.

Key:
[1] = ATG_CRE_CIS: Attagene CIS-FACTORIAL HepG2 Assay for human cAMP Responsive Element (CRE) binding protein 3 (AID 2282926); settings: HepG2 CRE cis-reporter, Attagene multiplexed mRNA; actives raise or lower the signal
Procedure, shortened: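 Liver-derived HepG2, transfected with a CRE-containing reporter panel, exposed 24 h; transcript levels sized and quantified by capillary electrophoresis of labelled amplicons; signal changes either way referenced to vehicle.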

[2] = ATG_CMV_CIS: Attagene CIS-FACTORIAL HepG2 Assay for human CMV (Internal Marker) (AID 2282928); settings: HepG2 CMV promoter reporter, transcription factor profiling; actives raise or lower the signal;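 note: endpoint acts as a background internal control marker rather than a target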
Procedure, shortened: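 Readout: fluorescent reporter cDNA fragments separated by capillary electrophoresis after RT-PCR and HpaI cut. Cells: HepG2 carrying transfected cis-promoter reporter constructs, dosed 24 h. Endpoint serves as background internal-marker control, fit bidirectionally versus DMSO.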

[3] = ATG_DR4_LXR_CIS: Attagene CIS-FACTORIAL HepG2 Assay for human Liver X Receptor (LXR), DR4 submotif (AID 2282929); settings: HepG2 Attagene DR4 cis-reporter, mRNA transcription; actives raise or lower the signal
Procedure, shortened: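 Transiently transfected HepG2 liver cells; cis-regulated reporters; 24 h dosing. RT-PCR plus CE read-out of reporter mRNA. DMSO baseline, bidirectional curve fitting.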

[4] = ATG_AP_1_CIS: Attagene CIS-FACTORIAL HepG2 Assay for human Activator Protein 1 (AP-1) (AID 2282931); settings: HepG2 Attagene cis-factorial AP-1 reporter mRNA; actives raise or lower the signal
Procedure, shortened: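 We transfected HepG2 cells transiently with a set of cis-regulated reporter transcription units, dosed them for 24 h, and quantified reporter mRNA via RT-PCR and capillary electrophoresis, scoring gain or loss of signal relative to DMSO.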

[5] = ATG_AP_2_CIS: Attagene CIS-FACTORIAL HepG2 Assay for human Activator Protein 2 (AP-2) (AID 2282932); settings: HepG2 AP-2 cis-reporter, Attagene transcription factor profiling; actives raise or lower the signal
Procedure, shortened: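 Endogenous transcription factor activity is reported through transfected multiplex reporter constructs in HepG2, after 24 h of compound exposure. Transcripts were quantified by RT-PCR and capillary electrophoresis of fluorescent fragments. Bidirectional fit against DMSO.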

[6] = ATG_BRE_CIS: Attagene CIS-FACTORIAL HepG2 Assay for human Bone Morphogenetic Protein (BMP) Response Element (BRE) (AID 2282933); settings: HepG2 BMP response element reporter, Attagene transcription factor profiling; actives raise or lower the signal
Procedure, shortened: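 Read-out: reporter mRNA induction quantified by RT-PCR and capillary electrophoresis after 24 h chemical exposure of transfected HepG2 cells. Endogenous factor activity on the BMP response element; gain or loss fitted against DMSO baseline.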

[7] = ATG_E_Box_CIS: Attagene CIS-FACTORIAL HepG2 Assay for human Enhancer Box (E-box) (AID 2282936); settings: HepG2 E-box cis-reporter transcription, actives raise or lower the signal
Procedure, shortened: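 E-box-driven reporter transcripts measured in transiently transfected HepG2 after 24 h exposure: RNA reverse-transcribed, PCR-amplified, fluorescently labelled, digested and resolved by capillary electrophoresis. Gain or loss relative to DMSO.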

[8] = ATG_M_61_CIS: Attagene CIS-FACTORIAL HepG2 Assay for M61 Transcription Factor (Internal Marker) (AID 2282937); settings: HepG2 Attagene CIS-FACTORIAL M61 internal marker reporter; actives raise or lower the signal
Procedure, shortened: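 Multiplexed reporter mRNA assay, HepG2 human hepatoma cells, 24 h treatment. Signal: FAM-labelled, HpaI-digested RT-PCR fragments by CE. Fit: bidirectional, baseline DMSO.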

[9] = ATG_EGR_CIS: Attagene CIS-FACTORIAL HepG2 Assay for human Early Growth Response 1 (EGR1) (AID 2282938); settings: HepG2 Attagene CIS-FACTORIAL EGR reporter mRNA; actives raise or lower the signal
Procedure, shortened: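 Multiplexed cis-reporter system in human hepatoma HepG2 cells, transiently transfected. Cells are dosed for 24 h; reporter transcripts are amplified, fluorescently tagged and sized by capillary electrophoresis, with DMSO as negative control.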

[10] = ATG_M_19_CIS: Attagene CIS-FACTORIAL HepG2 Assay for M19 Transcription Factor (Internal Marker) (AID 2282939); settings: HepG2 Attagene CIS-FACTORIAL M19 internal marker reporter; actives raise or lower the signal
Procedure, shortened: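 Readout: fluorescent reporter-transcript fragments by capillary electrophoresis after RT-PCR. Human HepG2 liver cells carried transfected MRTU constructs reporting endogenous transcription-factor activity; exposure 24 h. Gain or loss of signal fitted relative to DMSO.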

[11] = ATG_Ets_CIS: Attagene CIS-FACTORIAL HepG2 Assay for human Erythroblast Transformation Specific (ETS) (AID 2282941); settings: HepG2 ETS cis-reporter transcription, actives raise or lower the signal
Procedure, shortened: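 RT-PCR/capillary electrophoresis fluorescence read-out of reporter mRNA; HepG2 transient multi-reporter transfection; 24 h compound exposure; gain or loss of signal fitted bidirectionally relative to DMSO.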

[12] = ATG_FoxO_CIS: Attagene CIS-FACTORIAL HepG2 Assay for human Forkhead box O (FoxO) (AID 2282943); settings: HepG2 Attagene cis-reporter, FoxO element, mRNA; actives raise or lower the signal
Procedure, shortened: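 Human hepatoma HepG2 cells carry transiently introduced reporter transcription units controlled by cis promoter elements. Chemical treatment lasted 24 h, and mRNA signal was compared with DMSO.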

[13] = ATG_ISRE_CIS: Attagene CIS-FACTORIAL HepG2 Assay for human Interferon Regulatory Factor 1 (IRF1) binding to an Interferon-Stimulated Response Element (ISRE) (AID 2282948); settings: HepG2 ISRE cis-reporter (Attagene), mRNA transcription readout; actives raise or lower the signal
Procedure, shortened: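 Read-out: fluorescent RT-PCR products resolved by capillary electrophoresis, reporting endogenous transcription factor activity via ISRE-driven reporter mRNA in transfected HepG2 cells dosed for 24 h; gain or loss fitted relative to DMSO.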

[14] = ATG_M_06_CIS: Attagene CIS-FACTORIAL HepG2 Assay for M06 Transcription Factor (Internal Marker) (AID 2282950); settings: HepG2 Attagene CIS-FACTORIAL M06 internal marker reporter; actives raise or lower the signal
Procedure, shortened: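 Terse: HepG2, transient MRTU transfection (FuGene 6), 24 h dosing; total RNA, oligo(dT) RT, PCR, FAM label, HpaI cut, capillary electrophoresis; bidirectional fit vs DMSO baseline; background-control endpoint.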

[15] = molecular target: Paired box protein Pax-6 (Homo sapiens) (UniProt P26367); assay: ATG_Pax6_CIS: Attagene CIS-FACTORIAL HepG2 Assay for human Paired Box 6 (PAX6) (AID 2282956); settings: HepG2 CIS-FACTORIAL PAX6 reporter transcription, RNA readout; actives raise or lower the signal
Procedure, shortened: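 Readout: reporter transcript fluorescence after RT-PCR and capillary electrophoresis. Cells: HepG2, transiently transfected with cis-regulated MRTUs. Exposure 24 h. Gain or loss of signal fitted bidirectionally relative to DMSO.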

[16] = ATG_SREBP_CIS: Attagene CIS-FACTORIAL HepG2 Assay for human Sterol Regulatory Element Binding (SREBP) (AID 2282962); settings: HepG2 Attagene cis-factorial SREBP reporter, mRNA; actives raise or lower the signal
Procedure, shortened: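 Readout: fluorescent reporter-transcript peaks resolved by capillary electrophoresis after RT-PCR. Cells were human HepG2 carrying transfected cis-promoter reporter constructs, dosed for 24 h. Gain or loss of signal was fitted against DMSO controls.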

[17] = ATG_TA_CIS: Attagene CIS-FACTORIAL HepG2 Assay for human TA Basal Promoter (AID 2282964); settings: HepG2 Attagene CIS-factorial TA basal promoter reporter; actives raise or lower the signal
Procedure, shortened: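 Transfected HepG2, 24 h compound exposure; RNA → RT-PCR → FAM primer extension → HpaI cut → CE fluorescence. Gain/loss-of-signal fitted against DMSO negative control. Background-control readout.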

[18] = ATG_TCF_b_cat_CIS: Attagene CIS-FACTORIAL HepG2 Assay for human T-Cell-Factor with beta-catenin (TCF/b-cat) (AID 2282965); settings: HepG2 TCF/beta-catenin cis-reporter transcription, actives raise or lower the signal
Procedure, shortened: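 Measured: reporter mRNA in HepG2 transiently transfected with cis-promoter reporter units, 24 h after chemical addition. Fitting was bidirectional, DMSO as negative control.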

[19] = ATG_TGFb_CIS: Attagene CIS-FACTORIAL HepG2 Assay for human Transforming Growth Factor (TGF) (AID 2282967); settings: HepG2 Attagene CIS TGFb reporter, mRNA transcription; actives raise or lower the signal
Procedure, shortened: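 Readout: fluorescently labeled reporter cDNA fragments resolved by capillary electrophoresis after RT-PCR. Transfected HepG2 cells dosed for 24 h; endogenous TF activity at TGFB1-linked cis element; gain or loss fitted relative to DMSO.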

[20] = ATG_Oct_MLP_CIS: Attagene CIS-FACTORIAL HepG2 Assay for human Octamer-Binding Transcription Factor (Oct) (AID 2282993); settings: HepG2 Attagene cis-factorial Oct reporter, mRNA; actives raise or lower the signal
Procedure, shortened: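 Read-out: reporter mRNA via RT-PCR plus capillary electrophoresis of 6-FAM-labelled fragments. Transiently transfected HepG2, 24 h exposure, endogenous TF activity on cis elements. Gain or loss of signal fitted relative to DMSO.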

Measured: AC50

Chain of Paired box protein Pax-6 (Homo sapiens) (P26367 whole entry, looked up): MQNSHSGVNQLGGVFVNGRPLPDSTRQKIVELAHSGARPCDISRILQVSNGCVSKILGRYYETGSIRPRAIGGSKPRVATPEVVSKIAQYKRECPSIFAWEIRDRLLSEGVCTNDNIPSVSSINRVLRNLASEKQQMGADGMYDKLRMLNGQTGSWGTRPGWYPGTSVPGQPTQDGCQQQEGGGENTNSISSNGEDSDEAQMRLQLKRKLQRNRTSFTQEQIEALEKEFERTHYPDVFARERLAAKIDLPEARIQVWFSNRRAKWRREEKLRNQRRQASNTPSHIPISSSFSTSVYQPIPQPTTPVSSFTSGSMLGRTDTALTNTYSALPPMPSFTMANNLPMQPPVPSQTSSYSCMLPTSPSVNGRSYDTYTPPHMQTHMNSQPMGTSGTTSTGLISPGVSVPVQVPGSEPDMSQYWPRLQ

CC(=O)Nc1c(I)c(NC(C)=O)c(I)c(C(=O)O)c1I
inactive: all assays above

CC(C)CC(=O)CC(C)CC(C)C (stereo not given)
inactive: all assays above

c1ccc(CNc2ncnc3nc[nH]c23)cc1
inactive: all assays above

Clc1ccccn1
inactive: all assays above

CCC(=O)OCc1ccc(OC)cc1
inactive: all assays above

CN1CCCC1
inactive: all assays above

Cc1cc2nc3c(=O)[nH]c(=O)nc-3n(C[C@H](O)[C@H](O)[C@H](O)CO)c2cc1C
inactive: all assays above

C=C1CC[C@H]2C[C@@H]1C2(C)C
active: [1] 26 µM | [6] 26.1 µM
inactive: all other assays above

CNC[C@H](O)[C@@H](O)[C@H](O)[C@H](O)CO
inactive: all assays above

CCCCCCC(O)CCCCCCCCCCC(=O)OC (stereo not given)
active: [19] 100 µM
inactive: all other assays above

O=C1NC(=O)C2CC=CCC12 (stereo not given)
inactive: all assays above

CC/C=C\CC1=C(C)CCC1=O
inactive: all assays above

CN(C)CCC(c1ccc(Cl)cc1)c1ccccn1 (stereo not given)
active: [13] 125 µM
inactive: all other assays above

CCO[Si](OCC)(OCC)c1ccccc1
inactive: all assays above
